Screening data from PubChem.
A selection: hits, their analogues and other compounds. The true share with any hit is near 18%.
Six1-Eya2 blk: qHTS Assay for Inhibitors of the Six1/Eya2 Interaction | Homeobox protein SIX1 (Homo sapiens) + Protein phosphatase EYA2 (Homo sapiens), … | AlphaScreen GST-Six1/His-Eya2 binding, biochemical; hits give low values | activity change, % (no concentration beside the values) | 360,000 compounds, 0.56% hits | AID 651725, 2012; in the data active = activity change below about -65%; inconclusive = mostly about -30% to -63%
Target sequence (O00167 whole entry, looked up): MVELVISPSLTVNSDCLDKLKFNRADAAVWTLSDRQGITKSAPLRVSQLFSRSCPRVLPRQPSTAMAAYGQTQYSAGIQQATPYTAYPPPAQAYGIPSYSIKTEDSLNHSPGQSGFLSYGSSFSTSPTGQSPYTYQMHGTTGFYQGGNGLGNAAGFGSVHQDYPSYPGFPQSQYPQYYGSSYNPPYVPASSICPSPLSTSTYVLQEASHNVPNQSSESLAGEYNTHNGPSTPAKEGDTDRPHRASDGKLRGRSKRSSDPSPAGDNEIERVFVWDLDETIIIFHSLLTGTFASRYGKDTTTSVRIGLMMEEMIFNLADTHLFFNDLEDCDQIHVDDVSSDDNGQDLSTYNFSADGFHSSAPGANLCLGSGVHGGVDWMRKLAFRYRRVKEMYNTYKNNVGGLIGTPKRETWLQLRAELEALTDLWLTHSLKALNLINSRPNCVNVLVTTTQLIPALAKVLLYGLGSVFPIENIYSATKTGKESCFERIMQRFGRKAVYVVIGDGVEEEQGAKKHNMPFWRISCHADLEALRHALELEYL
Target sequence (Q15475 whole entry, looked up): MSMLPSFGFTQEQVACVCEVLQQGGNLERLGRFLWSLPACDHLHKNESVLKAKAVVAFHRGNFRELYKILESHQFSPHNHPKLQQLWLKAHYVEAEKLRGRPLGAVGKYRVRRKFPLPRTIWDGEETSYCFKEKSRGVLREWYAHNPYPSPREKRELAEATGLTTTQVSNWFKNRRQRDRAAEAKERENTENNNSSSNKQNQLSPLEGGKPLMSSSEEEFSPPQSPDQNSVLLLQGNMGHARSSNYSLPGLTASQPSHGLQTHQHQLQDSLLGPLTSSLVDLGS
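AlphaScreen luminescence read after one hour at 37 °C in darkness. Pin-transferred compounds met GST-Six1 and His-Eya2 protein (5X stock 250 nM/500 nM) plus glutathione donor and Ni-chelate acceptor beads (5X, 50 ug/mL).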
CtBP-E1A blk: qHTS Assay for Inhibitors of the CtBP/E1A Interaction; CtBP / adenovirus E1A interaction (AlphaScreen); AlphaScreen GST-E1A/His-CtBP binding, 1536-well; hits give low values; activity change, % (concentration not given with the values); 340,000 compounds, 0.49% hits; in the data active = activity change below about -65%; inconclusive = mostly about -30% to -63%
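GST-E1A and His-tagged CtBP (125 nM each as 5X stock) were preincubated with pin-transferred compound for 2 h at 37 °C in the dark, then glutathione donor and nickel acceptor beads were added for 1 h before AlphaScreen reading.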
TDP1 inh: qHTS Assay for Inhibitors of Tyrosyl-DNA Phosphodiesterase (TDP1); Tyrosyl-DNA phosphodiesterase 1 (Homo sapiens), Q9NUW8; recombinant TDP1, AlphaScreen DNA substrate cleavage; Potency, µM (series often up to 130 µM), inactives show at the highest dose activity change, negative = inhibition, most hits filed as inhibitors; 350,000 compounds, 0.28% hits; note: potency is the fitted concentration of half-maximal effect; nearly all actives have a fitted effect of over 40% in size
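Signal: AlphaScreen proximity between streptavidin donor and anti-FITC acceptor beads on intact substrate. Reaction: Tdp1 1 nM, substrate 15 nM final, 5 min RT after 15 min compound preincubation.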
DT40 TDP1 no CPT: qHTS for Inhibitors of human tyrosyl-DNA phosphodiesterase 1 (TDP1): qHTS in cells in absence of CPT | 420,000 compounds, 15% hits | DT40 Tdp1-/- hTDP1 cells, no CPT, ATP luminescence, 48 h | AID 686978, 2013 | Potency, µM (top dose mostly 46.2 µM), inactives show at the top dose activity change, negative = growth inhibition, hits mostly inhibitors; note: potency is the fitted concentration of half-maximal effect; nearly all actives have a fitted effect of over 55% in size
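Luminescent ATP content (CellTiter-Glo) served as the growth readout. Knockout chicken DT40 cells expressing human TDP1 were exposed to compounds without camptothecin for a minimum 48 hr at 37 °C.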
IL1B secr inh: qHTS for Inhibitors of Inflammasome Signaling: IL-1-beta AlphaLISA Primary Screen; THP-1 LPS/ATP IL-1B secretion, AlphaLISA, 16 h; hits give low values; activity change, % at 57.5 µM; 360,000 compounds, 4.7% hits; AID 743279, 2014; in the data active = activity change below about -50%; inconclusive = mostly about -30% to -49%
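Secreted IL-1B measured by AlphaLISA bead assay after 16 h compound exposure of THP-1 cells; compounds (final up to 57.5 uM) added 1 h before LPS (250 ng/mL) and ATP (1.25 mM) stimulation; lower signal means less secretion.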
DT40 TDP1 CPT: qHTS for Inhibitors of human tyrosyl-DNA phosphodiesterase 1 (TDP1): qHTS in cells in presence of CPT | chicken DT40 Tdp1-/-;hTDP1 cells + 20 nM CPT, ATP luminescence, 48 h | Potency, µM (top dose mostly 46.2 µM), for inactives: at the top dose activity change, negative = growth inhibition, hits mostly inhibitors | 420,000 compounds, 12% hits | AID 686979, 2013; note: potency is the fitted concentration of half-maximal effect; nearly all actives have a fitted effect of over 55% in size
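Chicken DT40 Tdp1-/- cells complemented with human TDP1, 400 cells/well, exposed to compounds plus 20 nM camptothecin for at least 48 h at 37 C; viability read as ATP content by CellTiter-Glo luminescence.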
The depositor's hits bear a star; ? = inconclusive; nt = no result shown; [ ] = another dose, or the depositor's remark. Unless noted, calls come from the whole dose curve; as a rule, active = well fitted curve in the direction sought with a large enough effect; inconclusive = small, poorly fitted or top-dose-only effect, or another doubt; inactive = no such curve, though single readings can be large; an effect the other way counts as inactive or inconclusive. % is set by controls: 0 for no effect and ±100 for the full control effect.

SMILES	Six1-Eya2 blk	CtBP-E1A blk	TDP1 inh	DT40 TDP1 no CPT	IL1B secr inh	DT40 TDP1 CPT
COc1ccccc1N1CCN(c2nc(CNC(=O)c3ccc4c(c3)OCO4)nc3ccccc23)CC1	nt	nt	nt	13µM*	nt	18.4µM*
CCOC(=O)c1cnc2ccc(OCC)cc2c1NCc1cccnc1	0.0	0.0	4.3%	?	?	?
CN(C)c1ccc(C(CNC(=O)c2ccccc2Cl)N2CCc3ccccc32)cc1 (stereo not given)	nt	nt	8.8%	?	nt	?
Cc1ccc(S(=O)(=O)NCN2C(=O)c3ccccc3C2=O)cc1	7.2	4.6	nt	-22.9%	0.0	-2.5%
CN1C(=O)c2cccc(NCCCCCCN3C(=O)c4ccccc4C3=O)c2C1=O	-6.8	-0.9	3.9%	9.2µM*	?	20.6µM*
Cc1ccc2c(Cl)cc(Cl)c(OCC(=O)OCC(=O)Nc3ccc(C#N)cc3)c2n1	3.5	4.2	2.7%	-20.3%	17.2	7.6%
Cc1ccc([N+](=O)[O-])cc1S(=O)(=O)N(C(=O)c1ccncc1)c1ccc2oc3c(c2c1)CCCC3	-23.2	-16.4	2.3%	-10.6%	-0.5	-14.8%
Cc1cccc(CNc2nc(-c3c(C)noc3C)nc3ccccc23)c1	nt	nt	-12.4%[56.1 µM]	?	nt	?
COc1cccc(NC(=O)CCc2nc(-c3cc(OC)c(OC)c(OC)c3)no2)c1	nt	nt	9.8%	16.4µM*	nt	18.4µM*
NC(=O)/C(=C/c1ccco1)NC(=O)c1ccc(Br)o1	-2.1	-4.2	nt	10.2%	13.6	10.2%
COCC(C)n1c(SCC(=O)N2CCOCC2)nc2ccccc2c1=O (stereo not given)	6.9	nt	1.6%	?	-24.9	-10.4%
COc1cc(NC(=O)c2cccs2)ccc1NC(=O)c1cc2ccccc2o1	1.9	5.8	3.1%	11.6µM*	-12.7	?
Cc1c(/C=C/C(=O)c2ccc(C(C)C)cc2)cnn1C	-2.1	-16.4	5.4%	?	-72.9*	?
COc1cc(C(=O)NC(C)C2CC3CCC2C3)cc(OC)c1OC (stereo not given)	-2.3	-4.0	nt	?	18.3	?
O=S(=O)(NC1CCN(Cc2ccccc2)CC1)c1cccc2cccnc12	-6.7	3.0	0.0%	18.4µM*	-2.4	?
COc1ccc(C2CC(c3ccc(OC)cc3O)=NN2C(=O)c2ccccc2)cc1 (stereo not given)	-18.5	4.2	nt	20.6µM*	-10.9	20.6µM*
CC(C)(C)c1ccc(OCC(=O)NCC2(N3CCOCC3)CCCCC2)cc1	nt	nt	3.6%	16.4µM*	nt	13µM*
COc1ccccc1-c1cc(C(=O)N/N=C\c2cn(C)nc2C)c2ccccc2n1	-13.5	-17.0	7.9%	13µM*	0.6	?
Cc1nc2ccc(NC(=O)c3ccco3)cc2s1	-1.0	4.2	4.9%	-3.1%	-8.6	3.1%
Clc1ccc2nc(C3CCCCC3)c(Cc3ccccc3)n2c1	8.6	-2.2	nt	-28.3%	27.9	-6.6%
CC(=O)Nc1ccc(OS(=O)(=O)O)cc1	nt	nt	1.6%	nt	nt	nt
CC(=O)c1cn(-c2ccc(Cl)cc2)c(=O)n(Cc2ccc(Br)cc2)c1=O	-18.0	-4.1	-14.6%	?	5.0	-1.9%
CC(=O)c1c(-c2ccccc2)[nH]c2ccccc12	13.1	-3.5	nt	13µM*	-6.6	13µM*
CCC(C)(C)NC(=O)c1cc(S(=O)(=O)N2CCc3ccccc32)cn1C	2.4	-16.5	nt	14.6µM*	21.3	20.6µM*
O=C(CSc1c2c(nc3cc(Cl)ccc13)CCCC2)NCCCN1CCOCC1	3.2	nt	5.8%	?	-100.9*	?
SMILES	Six1-Eya2 blk	CtBP-E1A blk	TDP1 inh	DT40 TDP1 no CPT	IL1B secr inh	DT40 TDP1 CPT
Cc1ccc(-c2csc(NCCc3nc4cc(Cl)c(Cl)cc4n3CCCO)n2)cc1	12.8	0.0	nt	?	-56.0*	?
CCN(CC)C(=O)CSc1nnc(COc2ccccc2)n1CC	0.8	2.2	0.0%	-12.9%	5.2	-5.5%
CCOC(=O)c1cc(-c2cccs2)[nH]n1	-2.1	-3.7	nt	-26.2%	14.8	1.4%
CC(C)c1ccc(NC(=O)CSc2nc(=O)n(Cc3cccnc3)c3c2CCC3)cc1	nt	nt	-5.2%	25.9µM*	nt	?
CCOc1ccc(CNC(=O)C2=Cc3cccc(OC)c3OC2)cc1	nt	nt	5.3%	?	nt	?
O=S(=O)(c1ccc(F)cc1)N1CCN(c2nc(-c3ccccc3)nc3ccccc23)CC1	nt	nt	1.0%	12.6µM*	nt	?
CCCC(C(=O)Nc1ccncc1)c1ccccc1 (stereo not given)	9.7	4.8	1.3%	-20.4%	-26.5	?
CCc1c(C)nc2ncnn2c1N1CCCC(C(=O)NCc2cccs2)C1 (stereo not given)	-1.4	3.2	3.6%	13µM*	36.3	?
CCCCCCC[N+](CC)(CC)CCCCc1ccc(Cl)cc1	-2.1	4.3	6.5%[56.1 µM]	0.206µM*	?	0.651µM*
COc1ccc(NC(=O)CN(CC(=O)Nc2ccc(OC)cc2)C(C)(C)CO)cc1	4.6	4.2	nt	18.3%	8.1	-14.3%
c1ccc(Cn2c(Cn3c(-c4cnccn4)nc4ccccc43)nc3ccccc32)cc1	-6.0	-1.4	nt	?	-13.7	25.9µM*
c1ccc(CCNc2nc(-c3ccncc3)nc3ccccc23)cc1	-7.2	-0.5	5.6%	18.4µM*	-6.1	20.6µM*
COc1ccc(Cl)cc1N(CC(=O)N(C)C)S(=O)(=O)c1ccc(C)c([N+](=O)[O-])c1	3.2	nt	2.7%	20.6µM*	20.0	?
Cc1ccccc1NC(=O)c1c(C)nc(SCC(=O)OCc2ccccc2)c(C#N)c1-c1ccc(F)cc1	8.5	3.4	?	14.6µM*	6.3	?
CCc1ccc(C(=O)COC(=O)c2cnccn2)cc1	0.0	8.8	4.7%	3.2%	10.5	-9.8%
COc1cc(/C=C2\N=C(C)OC2=O)cc(OC)c1OC	4.2	6.2	2.7%	?	0.0	?
